# Screening results (PubChem)
# Shown is part of a subset that was picked to be rich in hits.
# ERK EGF inh – qHTS Assay for Inhibitors of the ERK Signaling Pathway using a Homogeneous Screening Assay; Stimulation with EGF; HEK293-V1b, EGF-stimulated phospho-ERK AlphaScreen; Potency, µM (highest dose often 11.5 µM), inactives show top-dose activity change, negative = inhibition, hits mostly inhibitors; hit rate 0.41% among 130,000; AID 1454, 2008; active means well fitted inhibition curve with a large enough effect;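 further: plate controls were stimulated vehicle wells for no effect and unstimulated vehicle basal for full effect; nearly all actives have a fitted effect of over 55% in size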
#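 Cell line HEK293 (stable V1b), low serum overnight. Pretreatment: compound 30 min, 37C. EGF 25 nM, 5 min. Detection: SureFire AlphaScreen, 5 h RT. AC50 via standard Hill equation.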
# An asterisk follows results filed as active; ! = not active in a repeat; [ ] = dose if it differs, or a comment. Potency means the concentration at half of the fitted maximal effect.
SMILES,ERK EGF inh
Cc1cn([C@H]2C[C@@H](N=[N+]=[N-])[C@@H](CO)O2)c(=O)[nH]c1=O,0%
[N-]=[N+]=Nc1nc2c(N)ncnc2n1C1OC(CO)C(O)C1O (stereo not given),24%
CCC(CC)=NNc1ccc([N+](=O)[O-])cc1[N+](=O)[O-],-4%
C#C[C@]1(O)CCC2C3CCC4=Cc5oncc5C[C@@]4(C)C3CC[C@@]21C (stereo not given in full),-12%
CCN1C(=O)/C(=C2\Sc3ccccc3N2CC)OC1=S,13%
O=C1C2=C(S[C@@H]3O[C@H](CO)[C@@H](O)[C@H](O)[C@H]3O2)C(=O)c2ccccc21,7%
CC(C)CN1CCC(=O)N([C@H](CSc2ccc(Br)cc2)c2ccccc2)CC1,-1%[57.5 µM]
Clc1ccc2scc(CN3CCCCC3)c2c1,1%
COC(=O)C(C(=O)OC)[C@@H]1O[C@@]23COC=C[C@]2(C)[C@H]3c2ccccc21,4%
COc1cccc2c1C(=O)c1c(O)c3c(c(O)c1C2=O)C[C@](O)(C(C)=O)C[C@H]3O[C@@H]1C[C@H](N)[C@H](O)[C@H](C)O1,-1%[25.7 µM]
CC(CCC#N)[N+](=O)[O-] (stereo not given),-2%
COC(=O)c1c(NC(=O)c2ccc(OC(C)C)cc2)sc2c1CC(C)(C)NC2(C)C,28µM*
CN(C)S(=O)(=O)c1ccc(C(=O)NCC(=O)N/N=C/c2ccco2)cc1,-4%
CCCCC#Cc1nc(N)c2ncn([C@@H]3O[C@H](C(=O)NCC)[C@@H](O)[C@H]3O)c2n1,-6%
CC(C)Nc1oc(-c2ccccc2)nc1-c1cccc2ccccc12,-2%
C=CCOC(=O)N[C@@H](c1ccc(Br)cc1)C(C(C)=O)C(C)=O,0%
O=C1/C(=C/c2ccncc2)SC(=S)N1Nc1ccccc1,-3%[57.5 µM]
COc1cc(C2c3cc4c(cc3C(OC3OC5COC(C)O[C@@H]5C(O)C3O)C3COC(=O)C23)OCO4)cc(OC)c1O (stereo not given in full),3%
COc1ccccc1NS(=O)(=O)c1ccc(OC)c([N+](=O)[O-])c1,1%
Cc1cccc(CNc2ncnc3ccc(-c4cccnc4)cc23)c1,8.9µM*
O=C1C=CC(=O)C2=C1C1c3ccccc3C2c2ccccc21,-13%
NC(=O)CC[C@@H]1NC(=O)[C@H](Cc2ccccc2)NC(=O)[C@H](Cc2ccc(O)cc2)NC(=O)[C@@H](N)CSSC[C@@H](C(=O)N2CCC[C@H]2C(=O)N[C@@H](CCCN=C(N)N)C(=O)NCC(N)=O)NC(=O)[C@H](CC(N)=O)NC1=O,1%
Cc1ccc(NC(=O)COC(=O)CN2C(=O)c3ccccc3C2=O)cc1S(=O)(=O)N(C)C,2%
O=C(O)[C@H]1[C@H]2C[C@H]3c4[nH]c5ccccc5c4CCN3C[C@@H]2CC[C@@H]1O,10%
Cc1ccc(S(=O)(=O)N/N=C/c2cccn2-c2ccc(Cl)cc2)cc1,2%[57.5 µM]
SMILES,ERK EGF inh
CCCC[C@H]1C[C@@H]1[C@@H]1N(C(C)=O)[C@H](c2cccc(OC)c2)CC12CC2,14%
C[C@@H]1C(=O)CC2C(C)(C)CCC[C@]2(C)[C@@]1(O)CCc1ccoc1 (stereo not given in full),-1%
CC1CC1C(=O)OCC(=O)Nc1ccc(N=Nc2ccccc2)cc1 (stereo not given),20µM*
O=C1ON=C(c2ccccc2)/C1=C/c1ccco1,3%
CN(C)CCCO[C@H]1C([C@H](O)CO)O[C@@H]2OC(C)(C)O[C@@H]21 (stereo not given in full),-6%
C=C/C1=C/Cc2ccccc2[C@H](C[N+](=O)[O-])C(C(C)=O)(C(=O)OC)C1 (stereo not given in full),-13%
Cc1ccc(NC(=O)c2ccncc2)cc1S(=O)(=O)N(C)C,14%
O=[N+]([O-])c1ccc(O)c(Nc2ncnc3ccc(Br)cc23)c1,25µM*
O=C(c1ccc(Cl)cc1)C1CCCN(Cc2cnn(-c3ccccc3)c2)C1 (stereo not given),28µM*
COc1ccc(-n2nc([N+](=O)[O-])c(=NCCc3ccc(OC)c(OC)c3)n2O)cc1,0%
CCOC(=O)Cc1csc(NC(=O)c2ccc(C)cc2)n1,5%
COc1ccc(/C=C/C(=O)O)cc1Cl,-2%[57.5 µM]
CCCCNc1nc(C)nc2c1nc(-c1ccccc1)n2CC1CCN(C)CC1,-7%
C(=N\Nc1nc(-c2ccccc2)cs1)/c1ccncc1,-3%
C[Si](C)(C/C=C/CC[C@H](O)C1=CCCCC1=O)c1ccccc1,-12%
CNc1ccccc1C(=O)N1CCc2c([nH]c3ccccc23)C1=O,29%
O=C1Nc2ccccc2S/C1=C/c1cccs1,-1%[57.5 µM]
COC(=O)/C=C\c1cc(O)ccc1O,-6%
CCCCCCCCCCCCC(=O)N1CCCC[C@H]1CNC(=O)[C@@H](N)CCCCN,1%
O=C1c2cccc3cccc(c23)C(=O)N1CCN1CCN(C(=S)Nc2ccc(Cl)cc2)CC1,8%
CC(C)C(=O)N1CCN(c2ccc(NC(=O)COc3ccccc3[N+](=O)[O-])cc2)CC1,32µM*
Clc1ccc(-c2ncc3ccccn23)cc1,32µM*
O=[N+]([O-])c1ccc(N/N=C/c2ccccc2)c(F)c1,-10%
CCN(CC)c1ccc(/C=N/N=C(c2ccccc2)c2ccccc2)c(O)c1,3%
COc1ccc(CCN=Cc2c(C)[nH]n(-c3ccc([N+](=O)[O-])cc3)c2=O)cc1OC,-7%
SMILES,ERK EGF inh
CC(=O)OC1COC(OC2C(O)C(C)OC(OC3C(OC4CCC5(C)C(CCC6(C)C5CC=C5C7CC(C)(C)CCC7(C(=O)O)CCC56C)C4(C)CO)OCC(O)C3O)C2O)C(O)C1OC(C)=O (stereo not given),20µM*
CS(=O)(=O)c1ccc(Cn2c3c(c4cc(F)cc(F)c42)CCC[C@H]3CC(=O)O)cc1,-12%
CCc1c(C)nc2ncnn2c1Nc1ccc(C)c(C)c1,22µM*
CC1(OC(=O)c2cnc3ccccc3n2)C(=O)C=C2C=C(c3ccsc3)OC=C2C1=O (stereo not given),-12%
Cc1ccc(O)c(C(=O)c2cc(C#N)c3nc4ccccc4n3c2)c1,32µM*
C=CCC1(O)CCOc2ccccc21 (stereo not given),-6%
CC(=O)CC(C)(C)S(=O)(=O)c1ccc(Oc2ccc(S(=O)(=O)C(C)(C)CC(C)=O)cc2)cc1,-9%
Oc1ccc2ccccc2c1N=Nc1ccccc1F,14µM*
Cc1ccc(/C=C2\SC(=S)N(CCCC(=O)NNC(=O)c3ccccc3O)C2=O)cc1,3%[57.5 µM]
Nc1nc(Cl)nc2c1ncn2[C@@H]1O[C@H](COP(=O)(O)OP(=O)(O)OP(=O)(O)O)[C@H](O)[C@H]1O,5%
COC(C)(C)CCCC(C)C/C=C/C(C)=C/C(=O)O (stereo not given),1%
C=C(C)C(=O)/C=C/C=C/c1ccccc1,-21%
COc1ccc(-c2nc(-c3ccccc3)c(NC(C)(C)C)o2)cc1,-14%
COc1ccc(N2CCN(C(=S)Nc3ccc(C)cc3C)CC2)cc1,-1%
Cc1cc([N+](=O)[O-])ccc1N=Nc1c(N)[nH]n(-c2ccccc2)c1=O,-2%
CCN1CCN(C(=O)N[C@H](C(=O)N[C@@H]2C(=O)N3C(C(=O)O)=C(CSc4nnnn4C)CS[C@@H]23)c2ccc(O)cc2)C(=O)C1=O,-8%[25.7 µM]
COc1ccc(-c2csc(NC(=O)c3ccccc3C(=O)O)n2)cc1,5%
OC(CNCCc1ccc(C(F)(F)F)cc1)COc1ccc2ccccc2c1 (stereo not given),35µM*
C[n+]1cc2c3c(ccc2c2ccc4cc5c(cc4c21)OCO5)OCO3,25µM*!
COC(=O)[C@H]1O[C@@H](c2cc(OC)c(C)c(OC)c2OCc2ccccc2)[C@H](C)[C@@H]2O[C@]12C,-9%
Cc1cccc([C@@H]2CN(C)CCc3c2cc(O)c(O)c3Cl)c1,-16%
CC(=O)CCOC1CCCCO1 (stereo not given),1%
CCOc1ccccc1C(=O)NCCC(=O)O,-16%[57.5 µM]
CN1Cc2c(N3CCOCC3)nc3sc(C(=O)c4ccc(Br)cc4)c(N)c3c2CC1(C)C,35µM*
O=C(NC(=S)Nc1ccccc1N1CCN(C(=O)c2ccccc2)CC1)c1cccs1,6%[57.5 µM]
COc1ccc(NC(=O)N2CCC3(CC2)CCN(C(=O)c2ccco2)CC3)cc1,10%
COc1ccc(-c2cn[nH]c2-c2ccc(OCc3ccccc3)cc2O)cc1,22µM*
